Screening results from PubChem.
Only a selection was taken, and hits are over-represented in it overall.
PKM2 inh: blocks activity of human pyruvate kinase M2. P14618. purified PKM2, ATP generation, Kinase-Glo luminescence. Potency, µM (doses to about 57.5 µM), hits mostly inhibitors. actives 0.058% (n = 260,000); also: nearly all actives have a fitted effect of over 60% in size
Target sequence (P14618 whole entry, looked up): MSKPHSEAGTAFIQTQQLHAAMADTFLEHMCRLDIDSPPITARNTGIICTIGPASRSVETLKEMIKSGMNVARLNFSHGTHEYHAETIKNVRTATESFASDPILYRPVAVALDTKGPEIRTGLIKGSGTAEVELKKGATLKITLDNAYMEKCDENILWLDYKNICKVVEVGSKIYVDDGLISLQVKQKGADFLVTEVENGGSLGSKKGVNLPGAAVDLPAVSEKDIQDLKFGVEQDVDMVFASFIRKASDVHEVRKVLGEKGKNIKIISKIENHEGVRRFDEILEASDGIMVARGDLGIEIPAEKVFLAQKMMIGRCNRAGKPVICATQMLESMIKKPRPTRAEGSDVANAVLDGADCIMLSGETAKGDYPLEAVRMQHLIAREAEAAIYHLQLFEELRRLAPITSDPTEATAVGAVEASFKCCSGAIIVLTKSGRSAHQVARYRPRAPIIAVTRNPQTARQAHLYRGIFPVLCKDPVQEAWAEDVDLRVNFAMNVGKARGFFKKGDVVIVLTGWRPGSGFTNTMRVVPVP
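Enzyme run at intermediate activity with final 0.1 mM ADP, 0.5 mM PEP (50 mM imidazole pH7.2, 50 mM KCl, 7 mM MgCl2), incubated 1 h at r.t. ATP formed read by Kinase-Glo luminescence, normalized to no-enzyme (full inhibition) and uninhibited wells.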
PKM2 inh dose: confirmation of human pyruvate kinase M2 inhibitors, concentration-response; Potency, µM (doses to about 57.5 µM), most hits filed as inhibitors; AID 2263; actives 50% (n = 55); purified hPK-M2, Kinase-Glo ATP luminescence, 1 h; shares compounds with PKM2 inh
FLuc counter: counter-screen for pyruvate kinase M2 inhibitors: firefly luciferase inhibition. Kinase-Glo firefly luciferase, luminescence, 8 min. actives 30% (n = 55). shares compounds with PKM2 inh. Potency, µM (doses to about 57.5 µM), actives largely listed as inhibitors
PKM2 LDH couple: blocks human pyruvate kinase M2 in LDH-coupled assay; shares compounds with PKM2 inh; purified hPK-M2, LDH-coupled NADH fluorescence kinetic; Potency, µM (titrated, usually from 57.5 µM), actives largely listed as inhibitors; 55 tested, under 10 active; AID 2267
Large screens that a line does not name were inactive (follow-up assays come after a bar, where shown). Calls follow the shape of the dose curve; as a rule, active = well fitted curve in the direction sought with a large enough effect; inconclusive = small, poorly fitted or top-dose-only effect, or another doubt; inactive = no such curve, though single readings can be large; an effect the other way counts as inactive or inconclusive.

COc1ccc(CNC(=O)c2ccc(NS(=O)(=O)c3c(C)noc3C)cc2)cc1	none
CS(=O)(=O)c1ccc(NCCc2ccc(S(N)(=O)=O)cc2)c([N+](=O)[O-])c1	none
O=C(COC(=O)C1CCN(S(=O)(=O)c2ccc3c(c2)OCCO3)CC1)Nc1cc(C(F)(F)F)ccc1Cl	none
Cc1ccc(-c2cc(-c3ccc(Cl)cc3)c(C#N)c(N)n2)o1	none
Cc1cccc(NC(=S)N(CCN2CCOCC2)Cc2cc3cc4c(cc3[nH]c2=O)OCCO4)c1	none
Cc1cccc2sc(NS(=O)(=O)c3ccccc3)nc12	none
CC1(C)CC2CC(C)(CN2C(=O)C23CCC(C)(C(=O)O2)C3(C)C)C1 (stereo not drawn)	none
Cc1cccc(NS(=O)(=O)c2ccc3c(c2)oc(=O)n3C)c1C	none
Cc1ccc(-c2nn(-c3ccccc3)cc2C2SCC(=O)N2Cc2ccccc2)o1 (stereo not drawn)	none
COc1ccc(N2CCN(C(=O)[C@H](Cc3c[nH]c4ccccc34)NC(C)=O)CC2)cc1	none
CCOc1cc(/C=C\[N+](=O)[O-])ccc1OCC(=O)Nc1ccccc1C	none
Cc1cc(C)n2c(Nc3ccc4c(c3)OCCO4)c(-c3ccc(C)o3)nc2n1	none
Cc1ccc2nc(-c3ccc(C)o3)c(Nc3ccc4c(c3)OCO4)n2c1	none (no result: PKM2 inh) | PKM2 inh dose inactive | FLuc counter inactive | PKM2 LDH couple inactive
O=C(CN(CCc1ccccc1)S(=O)(=O)c1ccc(Br)cc1)N/N=C/c1ccccc1C(=O)O	none
CCN(CC)c1ccc(/C=C2\SC(=O)N(C(C)C)C2=O)o1	none
O=C(Cc1c[nH]c2ccccc12)NCc1ccc(Cl)cc1Cl	none
N#Cc1c2c(c(Nc3ccc(O)cc3)n3c1nc1ccccc13)CCC2	none
Cc1ccc2nc(-c3ccc(C)o3)c(Nc3ccc(F)cc3)n2c1	none (no result: PKM2 inh) | PKM2 inh dose inactive | FLuc counter inactive | PKM2 LDH couple inconclusive
COc1ccc(C2CC(c3ccccc3OC(C)=O)=NN2C(C)=O)cc1 (stereo not drawn)	none
Fc1ccccc1-c1ccc(-c2nc3ccc(Cl)cn3c2Nc2ccc(Cl)cc2)o1	none (no result: PKM2 inh) | PKM2 inh dose inactive | FLuc counter inactive | PKM2 LDH couple inactive
Cc1ccc(NS(=O)(=O)c2ccc3c(c2)CC(=O)N3)cc1C	none
Cc1ccc(Nc2c(-c3ccc(C)o3)nc3cnccn23)cc1	none
Cc1ccccc1NC(=O)C1CCCN1/C=C/C(=O)C(F)(F)F (stereo not drawn)	none
COC(=O)C1CCN(S(=O)(=O)c2ccc(OC)cc2)CC1	none
CC1C/C(=C/c2ccccn2)C(=O)/C(=C/c2ccccn2)C1 (stereo not drawn)	none
Cc1ccc2[nH]c(=O)c3cc(C(=O)N4CCN(C(=O)c5ccco5)CC4)sc3c2c1	none
Cc1ccc2nc(SC(C)C(=O)NCc3ccc4c(c3)OCO4)[nH]c2c1 (stereo not drawn)	none
CCc1nc2ccccc2n1Cc1cc(=O)n2cc(C)ccc2n1	none
Cc1nc(N/N=C/c2ccccn2)sc1C	PKM2 inh 7.94µM | PKM2 inh dose 9.19µM | FLuc counter 5.17µM | PKM2 LDH couple inactive
COc1ccc(CN(C(=O)/C=C/c2ccco2)C2CCS(=O)(=O)C2)cc1 (stereo not drawn)	none
CC(C)(C)CN1CCNC(=O)C1CC(=O)NCCc1ccccc1F (stereo not drawn)	none
Cc1ccc(-c2nc3ccc(Cl)cn3c2Nc2ccccc2)o1	none (no result: PKM2 inh) | PKM2 inh dose inactive | FLuc counter inactive | PKM2 LDH couple inactive
Cc1ccc(CCNS(=O)(=O)c2cc3c(cc2C)NC(=O)CO3)cc1	none
CC(=O)Nc1sc(N/N=C\c2ccccc2F)nc1-c1cccs1	none
Cc1ccc(-c2nc3cnccn3c2Nc2ccc3c(c2)OCO3)o1	none
Cc1ccc(-c2nc3cccc(C)n3c2Nc2ccc(F)cc2)o1	none (no result: PKM2 inh) | PKM2 inh dose inactive | FLuc counter inactive | PKM2 LDH couple 9.19µM
